# From PubChem
# An excerpt weighted towards active compounds, which were near 12% of everything screened.
# L major viab: Leishmania major promastigote growth inhibition, primary screen | Leishmania major promastigotes, resazurin fluorescence viability | inhibition, % at 10 µM | 200,000 tested, 9% active | AID 1063, 2008; in the data active means inhibition above about 50%;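 further: promastigotes grown with compound for 44 hours at 28 °C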
# ROMK primary: ROMK potassium channel modulators, primary screen, cell-based, thallium flux, MLSMR library; AID 1918, 2009; ATP-sensitive inward rectifier potassium channel 1 (Homo sapiens), P48048; 130,000 tested, 2% active; Tet-inducible ROMK, thallium flux fluorescence; actives lie on both sides; B-score at 10 µM;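 active means signal ratio slope over the read window, or its plate-corrected B-score, at least 3 SD from the plate mean, either direction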;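 further: B-score of the F/F0 ratio slope over 7 to 12 s after thallium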
# Cl transport mod: KCC2 cotransporter modulators, thallium flux, primary screen, cell-based, HEK293 KCC2, FluoZin-2 fluorescence, MLSMR; Solute carrier family 12 member 5 (Homo sapiens), Q9H2X9; KCC2 cells, thallium flux FluoZin-2 fluorescence; B-score of Tl+ flux slope (higher = more flux/activation; lower = inhibition) at 10 µM; 190,000 tested, 2.2% active;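 active means thallium flux slope and its plate-corrected score both differing from the plate sample mean at a set confidence after two filtering rounds, in either direction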;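 further: slope of fluorescence scaled to starting intensity during 10 to 20 s after thallium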
# m-calpain inh: inhibitors of pig calpain II, primary screen, biochemical, fluorogenic peptide substrate, 1536-well; AID 1236, 2008; 220,000 tested, 0.37% active; purified calpain II, 30 min; inhibition, % at 16 µM;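 active means inhibition above about 50%, limit read from the data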
# WT yeast gro inh: growth inhibition of WT strain, primary screen, mitochondrial fusion inhibitor project, WT and mutant strains, chemical genetic | mitochondrial fusion phenotypic screen | inhibition, % at 10 µM | AID 1362, 2008 | 190,000 tested, 2.1% active; in the data active means inhibition above about 58%; tested in S. cerevisiae
# Active calls of the source: *; i = inactive; x = not tested or not shown.
SMILES,L major viab,ROMK primary,Cl transport mod,m-calpain inh,WT yeast gro inh
O=C(CCl)Nc1ccc(N=Nc2ccccc2)cc1,99.9*,x,-1.11,-1.2,-20.7
C[n+]1ccccc1N1CCN(c2ccccc2Cl)CC1,48.4,x,0.895,-10.3,12.4
CNC(=S)N(Cc1ccc(OC)cc1)C1CC(=O)N(c2ccc(Cl)cc2)C1=O (stereo not drawn),52.3*,x,0.96,30.0,-3.3
O=C(NNC(=O)C1CCN(Cc2cccc(F)c2)CC1)c1cccs1,-6.8,-0.371,0.243,-19.9,2.3
O=C(NCc1ccc(Cl)cc1)C1CCN(S(=O)(=O)c2cc([N+](=O)[O-])ccc2Cl)CC1,79.5*,x,0.12,18.2,-20.5
Cc1sc2nc(CN3CCN(c4ccc(O)cc4)CC3)[nH]c(=O)c2c1C,x,x,0.0447,-10.4,x
CCOc1ccc2nc(SCC(=O)NC(=O)C(C)C)sc2c1,11.2,-0.678,-0.468,41.3,-23.3
Cc1cccc(N2C(=O)c3ccc(C(=O)Nc4c[nH]c(=O)[nH]c4=O)cc3C2=O)c1,x,x,0.0345,-13.9,x
O=c1cc(O)nc(SC23CC4CC(CC(C4)C2)C3)[nH]1,-9.1,0.242,0.000548,-16.7,19.8
CC(C)Oc1cccc(C(=O)C2CCCN(C(=O)c3ccnn3C)C2)c1 (stereo not drawn),-5.6,-0.069,-0.0136,-13.1,9.5
COc1ccccc1-c1nnn(C/C(N)=N/O)n1,72.2*,-0.15,0.0659,6.6,-3.6
COc1ccc(-c2noc(CCC(=O)NCCCN3CCC(Cc4ccccc4)CC3)n2)cc1,100.5*,x,-0.064,-3.0,15.6
COc1ccc(Cl)cc1S(=O)(=O)N1CCN(c2ccc(F)cc2)CC1,76.6*,x,-0.251,-6.0,17.5
CC(=O)N1N=C(c2ccccc2OC(=O)/C=C/c2ccccc2)CC1c1ccccc1 (stereo not drawn),x,x,-0.396,-59.7,x
Cc1cc(C)nc(/N=C(\N)Nc2ccc(F)c([N+](=O)[O-])c2)n1,34.5,x,-0.00642,-1.8,2.9
O=C1CCC(C(=O)N2CCCC(C(=O)c3ccc4c5c(cccc35)CC4)C2)=NN1 (stereo not drawn),0.6,0.006,-0.135,-339.3,5.0
Cc1ccccc1OCc1nc2ccccc2c(=O)n1/N=C/c1cn[nH]c1-c1ccc(Br)cc1,4.6,x,-0.756,13.9,-1.6
CC(=O)Nc1ccc(S(=O)(=O)N2CCN(c3nc(NC4CCCC4)c4ccccc4n3)CC2)cc1,31.7,x,1.98,-192.0,9.9
COc1cc(/C=C/C(=O)OCC(=O)NC(=O)NC23CC4CC(CC(C4)C2)C3)ccc1OCC#N,93.2*,1.55,0.437,-91.0,20.5
COc1ccccc1Nc1nc(-c2sc(NC(=O)c3ccco3)nc2C)cs1,99.7*,x,-0.256,-37.5,-2.9
Cc1ccc(Nc2nc(N)nc(CN3CCCCCC3)n2)cc1,-4.0,x,0.00183,15.0,-8.9
Cc1ccc(NC(=S)N=Nc2c(O)n(C)c3ccc(S(=O)(=O)N4CCOCC4)cc23)cc1,33.3,x,9.6*,-20.7,49.9
O=C(O)CSc1cccc[n+]1[O-],-2.4,0.18,0.201,-1.4,-8.0
CC(=O)N1CCCc2cc(S(=O)(=O)Nc3ccc(C)cc3C)ccc21,-1.8,-0.103,-0.595,32.9,2.0
c1ccc(-c2ncnc3nc4n(c23)CCC4)cc1,-7.3,-0.883,x,13.2,18.0
SMILES,L major viab,ROMK primary,Cl transport mod,m-calpain inh,WT yeast gro inh
O=C(c1ccc(Cl)cc1)c1c[nH]c(C(=O)NNc2cccc(Cl)n2)c1,-0.7,1.47,x,-28.1,-7.4
COCCNCCCOc1ccc(Br)cc1Cl,81.2*,0.00411,0.449,9.0,4.0
N#CC[n+]1cc(-c2ccc(Cl)cc2)n2c1CCC2,-6.7,x,x,11.7,-7.8
CSc1ccc(Cl)c(C(=O)Nc2ccc(C)cn2)c1,-8.2,-0.0168,-1.77,8.9,8.8
CC(C)CCn1c(N2CCN(c3cccc(Cl)c3)CC2)nc2c1c(=O)[nH]c(=O)n2C,11.9,-1.11,0.00713,-68.1,61.9*
O=C(NCCNc1ccc([N+](=O)[O-])cc1C(F)(F)F)c1ccc(F)cc1,56.0*,x,-3.24,1.1,7.4
Cc1c(Nc2c3ccccc3nc3ccccc23)c(=O)n(-c2ccccc2)n1C,x,x,-0.00404,16.9,x
Cc1ccc(Nc2cc(C)nn2-c2nc(C)cc(=O)[nH]2)cc1,100.5*,-0.319,x,23.3,16.5
NNc1nc2c(F)cc(F)cc2s1,95.2*,x,0.835,22.4,41.3
CC(C)n1c(C(F)(F)F)nc2cc(C(=O)N3CCCCC3)ccc21,x,1.58,0.326,1.8,x
Cc1cccc(N2C(=O)C3C4CC(=O)C(c5ccccc54)C3C2=O)c1C (stereo not drawn),-4.1,-0.318,0.384,30.7,-3.3
O=C(OCC(=O)N1CCc2ccccc21)c1c2c(nc3ccccc13)CCCCC2,90.6*,x,-2.4,-19.5,34.4
COc1ccc(-n2c(Cc3cccn3C)nnc2SCC(=O)N2CCCc3ccccc32)cc1,63.2*,x,0.0153,-111.1,13.4
COc1ccccc1NS(=O)(=O)c1cc(NC(=O)CCC2CCCC2)ccc1N1CCOCC1,98.6*,0.428,-0.586,-7.3,1.6
Cc1nn(C)c(C)c1/C=C(/C(=O)C(C)(C)C)n1cncn1,x,0.0132,0.0392,8.6,x
CCN1CCN(C(=S)NCCc2ccccc2)CC1,86.2*,x,0.415,-2.3,3.7
COc1ccc(OCC#CCNC(C)(C)C)cc1,92.3*,0.541,2.04,3.5,5.0
CC(/C=C/c1ccccc1)=N\NC(=O)c1ccc2c(c1)OCCO2,-1.9,-0.232,-2.26,24.9,11.3
CCOC(=O)c1ccc(Oc2nc(NC(C)(C)C)nc(N(C)C)n2)cc1,17.1,1.71,x,7.0,65.3*
CCCCCCOC(=O)C(C#N)c1nc2ccccc2nc1N1CCN(C)CC1 (stereo not drawn),54.4*,x,-0.7,-57.2,2.0
Nn1c(SC/C=C/c2ccccc2)nnc1-c1ccco1,2.9,x,-0.00177,-6.1,8.8
Cc1ccc(-c2cc(=O)c3cc(F)ccc3[nH]2)cc1,-1.4,0.956,0.633,-4.7,-1.1
O=C(COc1ccc(Cl)cc1Cl)NCCCN1CCOCC1,94.0*,x,x,-21.9,19.3
O=C1c2[nH]nc(-c3ccccc3O)c2C(c2ccccc2F)N1Cc1ccco1 (stereo not drawn),99.8*,-1.66,x,-2.0,5.8
COC(=O)c1ccc(C)c(NC(=O)CCc2cc(OC)c(OC)c(OC)c2)c1,-5.5,x,1.11,-11.3,-2.8
O=C(COC(=O)c1cc(=O)[nH]c2ccccc12)NC(=O)NC1CCCCC1,-5.9,x,-0.561,-40.3,-1.6
O=C(O)CC1COc2ccccc2N1C(=O)c1ccccc1Cl (stereo not drawn),-1.6,0.568,0.0448,-25.5,-6.6
COc1cc2c3nnc(-c4ccccc4)c-3cn(Cc3ccccc3F)c2cc1OC,37.6,-6.76*,-1.26,-94.2,14.0
CCOC(=O)c1ccc2c(c1)N(Cc1ccccc1C)C(=O)c1ccccc1S2=O (stereo not drawn),99.2*,-1.14,-0.189,23.5,-11.7
